Measurements: PubChem BioAssay AID651956 (Broad Institute, 2012)
Potency and affinity values are given separately. Records with an inconclusive call do not appear. Activity calls are given as the source filed them.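 The calls were made as follows: active = in every test run, a fitted half-maximal concentration for signal decrease at or below twice the highest tested concentration; inconclusive = runs disagree, flat 30 to 70% decrease, or poor fit; inactive = the rest.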

Assay: miR-122 activators in hepatoma reporter cells, dose response, cell-based, Huh7 psiCHECK-miR122, Renilla luciferase, cherry-picked (AID 651956);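 also: Renilla luciferase from a miR-122 sensor reporter so lower signal means miR-122 activation; 0% = median neutral control wells and -100% = median positive control wells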
Conditions: 48 h; series mostly up to 35 µM; activity change, negative = signal decrease: at the top concentration

Activity change, negative = signal decrease, inactive:
Cc1cc2n(n1)C(c1cn(-c3ccccc3)nc1C)Nc1c(C)cccc1-2 (centres undefined) 51.5%
Cc1ccccc1-c1nc(CN2CCCC(C(=O)NCCCN3CCOCC3)C2)c(C)o1 (centres undefined) -7.02%
COCC(=O)NC[C@H]1[C@@H](c2ccc(C3=CCCC3)cc2)[C@H](CO)N1C(=O)C1CC1 -28.3%
O=CN1CCN(C(=O)c2ccccc2F)CC1 95.7%
O=C(Nc1ccccc1N1CCN(C(=O)c2ccc(Cl)cc2)CC1)c1cccnc1 -13%
O=C(c1ccccc1)N1C[C@H]2[C@@H](c3ccccc31)[C@@H](CO)N2C(=O)CN1CCOCC1 121%
CCCNC(=O)Nc1ccc2c(c1)OC[C@H](C)N(CCC)C[C@H](C)[C@H](OC)CN(C)C2=O 70%
C[C@H](NC(=O)C[C@@H]1CC[C@H]2[C@H](COc3ccc(NS(=O)(=O)c4ccc(Cl)cc4)cc3C(=O)N2C)O1)c1ccccc1 70.4%
N#Cc1ccc(C(=O)Nc2ccc(N3CCN(C(=O)c4ccco4)CC3)cc2)c(F)c1 36.2%
O=C(Nc1ccc(F)cc1)N1C[C@@H]2[C@H](c3ccccc31)[C@H](CO)N2C(=O)Cc1ccccc1 -22.4%
CCNC(=O)Nc1ccc2c(c1)C(=O)N(C)[C@H]1CC[C@H](CC(=O)NCCN3CCCC3)O[C@@H]1CO2 16.7%
CN1C(=O)c2cc(NC(=O)c3cccs3)ccc2OC[C@@H]2O[C@H](CC(=O)NCC(F)(F)F)CC[C@H]21 -19.1%
CN1C(=O)c2cc(NC(=O)c3cccs3)ccc2OC[C@@H]2O[C@@H](CC(=O)NCCN3CCCCC3)CC[C@@H]21 58.8% [at 30 µM]
CO[C@@H]1CN(C)C(=O)c2cc(NC(=O)NC(C)C)ccc2OC[C@H](C)N(Cc2cncnc2)C[C@H]1C 40.5%
C[C@H](O)C#Cc1ccc2c(c1)O[C@@H](CN(C)Cc1ccc(-c3ccccc3)cc1)[C@H](C)CN([C@H](C)CO)S2(=O)=O 45.2%
COc1cccc(CNC(=O)C[C@H]2CC[C@@H]3[C@@H](COc4ccc(NC(C)=O)cc4C(=O)N3C)O2)c1 6.67%
COc1cccc(NC(=O)C[C@@H]2CC[C@@H]3[C@@H](COc4ccc(NS(=O)(=O)c5cccc(F)c5)cc4C(=O)N3C)O2)c1 -18.3%
CN1C(=O)c2cc(NC(=O)c3cccs3)ccc2OC[C@H]2O[C@H](CC(=O)NCCN3CCCCC3)CC[C@H]21 -21.6%
COc1ccc(CC(NC(C)=O)C(=O)N2CCN(C(=O)N(C(C)C)C(C)C)CC2)cc1 (centres undefined) 13.5%
CCCNC(=O)Nc1ccc2c(c1)C(=O)N(C)[C@@H]1CC[C@@H](CC(=O)NCC3CCCCC3)O[C@H]1CO2 71.2%
COc1cccc(CNC(=O)C[C@@H]2CC[C@@H]3[C@@H](COc4ccc(NC(C)=O)cc4C(=O)N3C)O2)c1 11.7%
O=C(C1CC1)N1C[C@H]2[C@@H](c3ccccc31)[C@H](CO)N2C(=O)c1ccccc1F -25.8%
CCN(CC)CCNc1nc(-c2ccccc2)nnc1C(F)(F)F -20.6%
Cc1cc(C)c2c(c1)/C(=C/C(=O)c1ccc(Br)s1)C(=O)N2 120%
COc1ccc2[nH]c(=O)c(COC(=O)c3ccco3)cc2c1 71.3%
CC(=O)N(C)C[C@@H]1[C@@H](c2ccccc2)[C@H](CO)N1C(=O)C1CCC1 -15.8%
COc1cccc(CNC(=O)C[C@H]2CC[C@@H]3[C@H](COc4ccc(NC(C)=O)cc4C(=O)N3C)O2)c1 -32.5%
C[C@H]1CN([C@@H](C)CO)S(=O)(=O)c2ccc(-c3ccccc3F)cc2O[C@@H]1CN(C)Cc1cccnc1 -53.4%
CCC(=O)N1[C@@H](CO)[C@H](c2ccccc2)[C@@H]1CN(C(C)C)S(C)(=O)=O 182%
C[C@H]1CN([C@@H](C)CO)S(=O)(=O)c2ccc(C#CC3CCCCC3)cc2O[C@@H]1CN(C)C -91.8%
CNC(=O)C[C@@H]1CC[C@@H]2[C@H](COc3ccc(NC(=O)NC(C)C)cc3C(=O)N2C)O1 128%
CCNC(=O)C[C@@H]1CC[C@H]2[C@@H](COc3ccc(NC(=O)Nc4ccc(F)cc4)cc3C(=O)N2C)O1 309%
COC(=O)C[C@@H]1CC[C@@H]2[C@@H](COc3ccc(NC(=O)c4cc(F)cc(F)c4)cc3C(=O)N2C)O1 -26.7%
CN1C(=O)c2cc(NC(=O)c3ccc(C(F)(F)F)cc3)ccc2OC[C@@H]2O[C@@H](CC(=O)NCc3ccc4c(c3)OCO4)CC[C@H]21 90.6%
COCC(=O)N1[C@H](CO)[C@@H](c2ccccc2)[C@H]1CN(C)C(=O)c1ccncc1 -29.2%
CCN(CC)CCOc1cccc(C(C)C)c1 5.69%
COC(=O)C[C@@H]1CC[C@@H]2[C@H](COc3ccc(NS(=O)(=O)c4ccc(F)cc4)cc3C(=O)N2C)O1 90.1%
CC(C)NC(=O)N(C)C[C@H]1Oc2cc(C#C[C@H](C)O)ccc2S(=O)(=O)N([C@@H](C)CO)C[C@H]1C 67.8%
CN1C(=O)c2cc(NC(=O)c3cccs3)ccc2OC[C@@H]2O[C@@H](CC(=O)N3CCOCC3)CC[C@H]21 0.812%
